DRD3 agonist – qHTS of D3 Dopamine Receptor Agonist: qHTS; D3R DiscoveRx beta-arrestin cells, luminescence, 90 min; max activation, %; actives 0.58% (n = 410,000); AID 652048, 2013; in the data active = max activation above about 30%; also: 0% is about no effect
Target sequence (P35462 whole entry, looked up): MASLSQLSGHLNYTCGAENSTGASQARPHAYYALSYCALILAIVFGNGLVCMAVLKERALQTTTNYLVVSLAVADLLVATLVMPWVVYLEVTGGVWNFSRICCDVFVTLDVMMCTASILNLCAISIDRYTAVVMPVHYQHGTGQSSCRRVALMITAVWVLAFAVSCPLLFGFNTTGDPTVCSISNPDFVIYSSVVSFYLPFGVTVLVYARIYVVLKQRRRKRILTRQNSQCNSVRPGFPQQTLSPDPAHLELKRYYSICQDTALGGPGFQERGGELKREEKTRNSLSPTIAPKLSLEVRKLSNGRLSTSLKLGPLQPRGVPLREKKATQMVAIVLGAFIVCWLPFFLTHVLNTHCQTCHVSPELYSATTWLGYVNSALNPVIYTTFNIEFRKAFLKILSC
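Agonist mode: compounds and dopamine controls were applied to plated cells for 90 min at 37 degrees C after an overnight attachment at 1500 cells/well. Luminescent read-out followed 30 - 60 minutes at room temperature with DiscoveRx detection reagent.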
D1 antag – Antagonist of Human D 1 Dopamine Receptor: qHTS; HEK293 TREx D1 cells, calcium flux, dopamine EC80; hits give low values; activity change, negative = inhibition, % at 10 µM; actives 3.2% (n = 360,000); AID 504652, 2011; in the data active = activity change below about -30%; also: % is scaled to controls: 0 for no effect and ±100 for the full control effect
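Compound effects on dopamine-evoked calcium signalling were measured in tetracycline-induced HEK293 Trex D1 cells. Dopamine at EC80 followed a 180 s compound pre-read, and fluorescence was tracked kinetically for 180 s more.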
D1 PAM – Potentiators of Human D1 Dopamine Receptor: qHTS; D(1A) dopamine receptor (Homo sapiens), P21728; HEK293 TREx D1 cells, calcium flux, dopamine EC20 potentiation; potentiation, % at 10 µM; actives 0.036% (n = 360,000); AID 504651, 2011; in the data active = potentiation above about 30%; also: 0% is about no effect
D1 agonist – Allosteric Agonists of the Human D1 Dopamine Receptor: qHTS; D(1A) dopamine receptor (Homo sapiens), P21728; HEK293 T-REx D1 cells, calcium flux, agonist mode; activation, % at 2 µM; actives 1% (n = 360,000); AID 504660, 2011; in the data active = activation above about 30%; also: 0% is about no effect
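Agonism was scored from calcium flux recorded over 180 s (1 read/s) after pintool compound addition, following a 10-cycle baseline. Cells were inducible force-coupled HEK293 TREx D1, plated overnight at 30 C and loaded with no-wash calcium dye.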
DRD3 antagonist – qHTS of D3 Dopamine Receptor Antagonist: qHTS | D(3) dopamine receptor (Homo sapiens), P35462 | D3R cells, DiscoveRx beta-arrestin luminescence, antagonist mode; hits give low values | max response, negative = inhibition, % | actives 2.5% (n = 360,000); in the data active = max response below about -50%; also: % is scaled to controls: 0 for no effect and ±100 for the full control effect
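Cells expressing the human receptor were seeded at 1500 cells/well, incubated overnight at 37 degrees C in 5% CO2, then exposed to library compounds with dopamine controls for 90 minutes at 37 degrees C before luminescent detection.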
* = called active by the depositor; nt = not tested or not shown; ! = not active in a repeat. Sampled rows, rich in hits. Any-hit rate of the full collection: about 6.1%.

SMILES	DRD3 agonist	D1 antag	D1 PAM	D1 agonist	DRD3 antagonist
O=C(Nc1ccc(Cl)cc1)c1ccc2c(=O)n3c(nc2c1)CCCCC3	3	-59*	-16	12	23
COc1ccc(CC(=O)N(CCC2=CCCCC2)c2c(N)n(Cc3ccccc3)c(=O)[nH]c2=O)cc1OC	-9	-21	-5	10	8
CCN(CC(=O)NCc1ccc(F)cc1)C(=O)/C=C/c1ccc(OC)c(S(=O)(=O)NC(C)C)c1	-2	6	-2	1	-4
Cc1cccc(C(=O)Nc2ccc(C(=O)/C=C/c3cccnc3)cc2)c1	-12	-16	-10	2	-81*
O=C(Nc1ccc(Cl)cc1)Nc1cc([N+](=O)[O-])ccc1F	10	-37*	-4	12	0
Cc1ccc(C(C)C)c(OCC#CCN2CCOCC2)c1	-21	10	3	3	-28
COc1cccc(OC)c1OCCNCCO	-3	-8	-2	3	-12
O=C(O)/C=C\C(=O)Nc1ccc(Oc2ccc(Br)cc2)cc1	6	-31*	-4	-1	8
CCn1c(N2CCN(S(=O)(=O)c3ccc(OC)cc3)CC2)nc2ccccc21	36*	-1	-2	18	-1
CC(Oc1ccc(C#N)cc1)C(=O)Nc1ccc(-n2cnnn2)cc1 (centres undefined)	-1	-15	-7	55*	0
Cc1cc2c(cc1C)NC(CC(=O)Nc1ccccc1SC(F)(F)F)C(=O)N2 (centres undefined)	0	-10	0	1	nt
CCOC(=O)c1sc(NS(=O)(=O)c2ccccc2Cl)nc1C	-7	nt	-5	1	-70*
O=C(CN1CCN(S(=O)(=O)c2ccc(F)cc2)CC1)NCC1(N2CCOCC2)CCCCC1	6	15	-8	0	2
COc1ccc(OC)c(/C(O)=C/C(=O)C(=O)Nc2ccccc2OC)c1	8	5	-3	0	-67*
CCCn1nc(C(=O)NNC(=O)CCCOc2ccc(C)cc2)c2ccccc2c1=O	-2	5	8	2	2
CCCCNC(=O)C1c2ccccc2Oc2ccccc21	-4	-1	1	1	-5
CCn1ncc(/C=N/N=C2\CCC3C4CCc5cc(O)ccc5C4CCC23C)c1C (centres undefined)	34*	9	-2	7	88
Cc1cccc(OCC(=O)Nc2ccccc2C(=O)OCc2cc(=O)n3nc(C)sc3n2)c1	8	2	1	1	nt
CC(=O)c1ccc(S(=O)(=O)N2CCN(CCOc3ccccc3)CC2)cc1	11	nt	nt	nt	-59*
CCOc1cccc(C(=O)Nc2ccncc2)c1	0	-32*	-5	7	19
Oc1ccc(CN2CCCc3ccccc32)c2cccnc12	8	-5	-9	2	-22
CC(OC(=O)c1ccc(Cl)cc1)C(=O)NCC1CCCCC1 (centres undefined)	-1	-8	-5	1	-14
CCN(CC)C(=O)CN(c1cc2c(cc1OC)oc1ccccc12)S(=O)(=O)c1ccccc1	-15	-68*	-11	2	0
Cc1cccc(CS(=O)(=O)Cc2ccc(C(=O)NC(C)c3ccccc3)o2)c1 (centres undefined)	5	-6	-3	1	21
CCCCC(=O)OCC(=O)[C@]1(O)Cc2c(O)c3c(c(O)c2[C@@H](O[C@H]2C[C@H](NC(=O)C(F)(F)F)[C@H](O)[C@H](C)O2)C1)C(=O)c1c(OC)cccc1C3=O	-7	nt	nt	nt	nt
SMILES	DRD3 agonist	D1 antag	D1 PAM	D1 agonist	DRD3 antagonist
Cc1nc(N2CCCC2)ncc1C(=O)N1CCN(c2ccc(Cl)cc2)CC1	3	-2	0	4	nt
Cc1nnc(C(C)C)n1C1C[C@H]2CC[C@@H](C1)N2CC[C@H](NC(=O)C1CCC(F)(F)CC1)c1ccccc1 (some centres undefined)	-12	nt	nt	nt	nt
COc1ccc(-c2nc(SCC(=O)Nc3ccc4c(c3)OCCO4)c(-c3ccc(F)cc3)[nH]2)cc1OC	7	-14	-5	2	nt
CCC(=O)c1ccc(OCC(O)CN2CCOCC2)cc1 (centres undefined)	1	0	1	2	13
COc1cccc(CNC(=O)c2ccc3c(c2)c(C)c(C)n3Cc2ccccc2)c1	1	-33*	-7	2	nt
C/C(CC(=O)Nc1cccc(Cl)c1Cl)=N\NC(=O)c1ccccc1C	2	-43*	-7	3	11
CC(=O)Nc1ccc(S(=O)(=O)Nc2cc(-c3cn4ccccc4n3)ccc2C)cc1	-3	15	0	-1	nt
COc1ccc(CCN(C)C2CCCN(C(=O)c3sccc3C)C2)cc1OC (centres undefined)	-11	0	3	1	-64*
Cc1ccc(CC(=O)Nc2ncc([N+](=O)[O-])s2)cc1	-1	-39*	-7	12	-8
CCCn1c(=O)n(-c2ccccc2Cl)c(=O)c2sc3ccccc3c21	8	3	-2	1	nt
Clc1ccc(CN2C3=NCCCN3c3ccccc32)cc1	5	-60*	-9	72*	-6
COc1ccc2c(c1)CC(C(=O)NCCN1CCN(c3cccc(C)c3C)CC1)CO2 (centres undefined)	47*	-14	-4	12	nt
O=C(O)CC(c1ccc(F)cc1F)N1Cc2ccccc2C1=O (centres undefined)	2	7	-4	2	11
CCCN(C(=O)CCNC(=O)c1ccc(Cl)cc1)c1c(N)n(Cc2ccccc2)c(=O)[nH]c1=O	2	-31*	nt	10	-6
O=C1Nc2cccc3c2N(CCC3)C2=C1CCC2	2	nt	nt	nt	-4
Cc1ccc(OCCN2CCN(C(=O)CCC(=O)Nc3nnc(CC(C)C)s3)CC2)cc1	72*	-11	-4	10	10
FC(F)(F)c1cccc(NC(=S)NNC(=S)Nc2cccc(C(F)(F)F)c2)c1	nt	-34*	-5	2	nt
COc1ccc(Nc2c3c(nc4ccccc24)CCC3)c(OC)c1	0	-1	-8	1	3
CCN(CC(=O)NCc1cccs1)C(=O)c1ccc(S(=O)(=O)N(CC)c2ccccc2)cc1	2	-6	0	1	-2
NC(=O)C1=C[C@H](c2ccc(C(F)(F)F)cc2)C[C@H](OCc2ccc(CO)cc2)O1	-17	-8	3	2	-2
O=C(CNC(=O)c1ccc(Cl)cc1)OCc1cc(=O)n2nc(C3CCCCC3)sc2n1	1	-6	-4	7	nt
Cc1ccc(C2(C)NC(=O)N(CC(=O)NC(=O)NC(C)(C)C)C2=O)cc1 (centres undefined)	33*	2	8	4	10
CCc1ncnc2cc(OC)c(OC)cc12	-9	nt	nt	nt	nt
Cc1oc(-c2cccc(Cl)c2)nc1CN1CCCC(C(=O)N2CCN(c3ccc(F)cc3)CC2)C1 (centres undefined)	-14	-64*	-1	35*	nt
CCOC(=O)N1CCC(N2CCN(S(=O)(=O)c3ccc(OC)cc3)CC2)CC1	11	-36*	-4	13	12
